# PubChem BioAssay AID1159580 (chemical genetic matrix, 2015)
# The campaign covered roughly 5,500 compounds. About 2,000 (36%) were called active. Not shown: some 18% with an inconclusive outcome. The list shows a part of the results. Unmarked numbers belong to inactive results. No stated cut-off is given here; in the data, active means normalized growth mostly below about 0.91 (no sharp cut-off); inconclusive means no clear call, values can overlap the other calls; inactive means mostly above about 0.92.
# Experiment: chemical genetic growth profiling, strain panel (AID 1159580);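 further: tested at 20 µM; growth read once vehicle control cultures reached saturation at 30 °C; 1 = growth at the plate median or of vehicle wells; lower values mean less growth of the strain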
# Conditions: S. cerevisiae deletion strains, growth OD
# [1] = locus YHR030C, strain SLT2, hits give low values
# [2] = locus YJL095W, strain BCK1, hits give low values
smiles,measurement,setting,value
Cc1cc(=O)c2c(O)cc(O)c(C)c2o1,normalized growth,"locus YAL021C, strain ccr4, hits give low values",0.976
same,normalized growth,"locus YAL026C, strain drs2, hits give low values",0.926
same,normalized growth,"locus YAL030W, strain snc1, hits give low values",0.954
same,normalized growth,"locus YBL061C, strain skt5, hits give low values",0.951
same,normalized growth,"locus YBR009C, strain hhf1, hits give low values",0.953
same,normalized growth,"locus YBR021W, strain FUR4, hits give low values",0.995
same,normalized growth,"locus YBR023C, strain chs3, hits give low values",0.936
same,normalized growth,"locus YBR171W, strain sec66, hits give low values",0.921
same,normalized growth,"locus YBR229C, strain ROT2, hits give low values",0.987
same,normalized growth,"locus YBR231C, strain swc5, hits give low values",0.924
same,normalized growth,"locus YBR279W, strain paf1, hits give low values",0.946
same,normalized growth,"locus YCL011C, strain gbp2, hits give low values",0.951
same,normalized growth,"locus YCL016C, strain dcc1, hits give low values",0.937
same,normalized growth,"locus YCL029C, strain bik1, hits give low values",0.994
same,normalized growth,"locus YCL061C, strain MRC1, hits give low values",0.938
same,normalized growth,"locus YCL069W, strain vba3, hits give low values",0.982
same,normalized growth,"locus YCR088W, strain abp1, hits give low values",0.965
same,normalized growth,"locus YDL005C, strain med2, hits give low values",0.963
same,normalized growth,"locus YDL035C, strain GPR1, hits give low values",1.02
same,normalized growth,"locus YDL040C, strain nat1, hits give low values",0.979
same,normalized growth,"locus YDL074C, strain BRE1, hits give low values",1.02
same,normalized growth,"locus YDL101C, strain DUN1, hits give low values",0.975
same,normalized growth,"locus YDL134C, strain PPH21, hits give low values",0.996
same,normalized growth,"locus YDL185W, strain tfp1, hits give low values",0.962
same,normalized growth,"locus YDL192W, strain arf1, hits give low values",0.988
same,normalized growth,"locus YDR001C, strain nth1, hits give low values",0.959
same,normalized growth,"locus YDR069C, strain doa4, hits give low values",0.962
same,normalized growth,"locus YDR101C, strain arx1, hits give low values",1.01
same,normalized growth,"locus YDR137W, strain rgp1, hits give low values",0.504 (active)
same,normalized growth,"locus YDR159W, strain sac3, hits give low values",0.907
same,normalized growth,"locus YDR162C, strain NBP2, hits give low values",1.03
same,normalized growth,"locus YDR195W, strain ref2",1.34 [resistant] (active)
same,normalized growth,"locus YDR297W, strain sur2, hits give low values",0.966
same,normalized growth,"locus YDR318W, strain mcm21, hits give low values",0.988
same,normalized growth,"locus YDR334W, strain swr1, hits give low values",0.951
same,normalized growth,"locus YDR335W, strain msn5, hits give low values",0.897 (active)
same,normalized growth,"locus YDR388W, hits give low values",0.98
same,normalized growth,"locus YDR392W, strain spt3, hits give low values",0.753
same,normalized growth,"locus YDR502C, strain sam2, hits give low values",0.977
same,normalized growth,"locus YEL003W, strain gim4, hits give low values",0.95
same,normalized growth,"locus YEL037C, strain rad23, hits give low values",0.961
same,normalized growth,"locus YEL061C, strain CIN8 (second series), hits give low values",0.943
same,normalized growth,"locus YEL061C, strain CIN8, hits give low values",0.993
same,normalized growth,"locus YER015W, strain faa2, hits give low values",0.95
same,normalized growth,"locus YER016W, strain bim1, hits give low values",0.937
same,normalized growth,"locus YER110C, hits give low values",0.968
same,normalized growth,"locus YER111C, strain swi4, hits give low values",0.934
same,normalized growth,"locus YER155C, strain BEM2 (second series), hits give low values",0.808 (active)
same,normalized growth,"locus YER155C, strain BEM2, hits give low values",0.987
same,normalized growth,"locus YER167W, strain BCK2, hits give low values",1
same,normalized growth,"locus YFR010W, strain ubp6, hits give low values",0.942
same,normalized growth,"locus YGL078C, strain dbp3, hits give low values",0.965
same,normalized growth,"locus YGL086W, strain mad1, hits give low values",1
same,normalized growth,"locus YGL167C, strain pmr1, hits give low values",0.936
same,normalized growth,"locus YGL173C, strain kem1, hits give low values",0.946
same,normalized growth,"locus YGL227W, strain vid30, hits give low values",0.957
same,normalized growth,"locus YGL240W, strain doc1, hits give low values",0.931
same,normalized growth,"locus YGL248W, strain PDE1, hits give low values",0.995
same,normalized growth,"locus YGL253W, strain hxk2, hits give low values",0.962
same,normalized growth,"locus YGR078C, strain PAC10, hits give low values",0.985
same,normalized growth,"locus YGR135W, strain pre9, hits give low values",0.965
same,normalized growth,"locus YGR229C, strain SMI1, hits give low values",1.01
same,normalized growth,"locus YGR252W, strain gcn5, hits give low values",1.03
same,normalized growth,"locus YHR013C, strain ard1, hits give low values",1.05
same,normalized growth,"locus YHR027C, strain rpn1, hits give low values",0.964
same,normalized growth,[1],0.996
same,normalized growth,"locus YHR079C, strain IRE1 (second series), hits give low values",0.988
same,normalized growth,"locus YHR094C, strain hxt1, hits give low values",0.983
same,normalized growth,"locus YHR129C, strain ARP1, hits give low values",0.985
same,normalized growth,"locus YHR142W, strain chs7, hits give low values",0.869 (active)
same,normalized growth,"locus YHR200W, strain rpn10, hits give low values",0.96
same,normalized growth,"locus YIL066C, strain RNR3, hits give low values",0.991
same,normalized growth,"locus YIL073C, strain SPO22, hits give low values",0.967
same,normalized growth,"locus YIL125W, strain kgd1, hits give low values",1
same,normalized growth,"locus YIR030C, strain dcg1, hits give low values",0.973
same,normalized growth,"locus YJL092W, strain hpr5, hits give low values",0.964
same,normalized growth,"locus YJL095W, strain BCK1 (second series), hits give low values",0.962
same,normalized growth,[2],0.962
same,normalized growth,"locus YJL115W, strain asf1, hits give low values",0.971
same,normalized growth,"locus YJL129C, strain trk1, hits give low values",0.901
same,normalized growth,"locus YJL134W, strain LCB3, hits give low values",0.989
same,normalized growth,"locus YJL154C, strain vps35, hits give low values",0.977
same,normalized growth,"locus YJL164C, strain tpk1, hits give low values",0.946
same,normalized growth,"locus YJL166W, strain qcr8, hits give low values",0.956
same,normalized growth,"locus YJL168C, strain set2, hits give low values",0.976
same,normalized growth,"locus YJL187C, strain SWE1 (second series), hits give low values",0.97
same,normalized growth,"locus YJL187C, strain SWE1, hits give low values",0.935
same,normalized growth,"locus YJR043C, strain POL32, hits give low values",1.05
same,normalized growth,"locus YKL009W, strain mrt4, hits give low values",0.954
same,normalized growth,"locus YKL068W, hits give low values",0.985
same,normalized growth,"locus YKL085W, strain MDH1 (second series), hits give low values",0.984
same,normalized growth,"locus YKL085W, strain MDH1, hits give low values",0.984
same,normalized growth,"locus YKL160W, strain elf1, hits give low values",0.908
same,normalized growth,"locus YKL190W, strain CNB1, hits give low values",0.993
same,normalized growth,"locus YKR001C, strain vps1, hits give low values",0.949
same,normalized growth,"locus YKR026C, strain gcn3, hits give low values",0.96
same,normalized growth,"locus YKR091W, strain srl3, hits give low values",0.96
same,normalized growth,"locus YLL001W, strain dnm1, hits give low values",0.944
same,normalized growth,"locus YLL026W, hits give low values",0.962
same,normalized growth,"locus YLL041C, strain sdh2, hits give low values",0.971
same,normalized growth,"locus YLR027C, strain aat2, hits give low values",0.962
same,normalized growth,"locus YLR039C, strain RIC1, hits give low values",0.919
same,normalized growth,"locus YLR058C, strain SHM2, hits give low values",0.982
same,normalized growth,"locus YLR102C, strain apc9, hits give low values",0.982
same,normalized growth,"locus YLR221C, strain rsa3, hits give low values",0.977
same,normalized growth,"locus YLR258W, strain gsy2, hits give low values",0.965
same,normalized growth,"locus YLR262C, strain YPT6 (second series), hits give low values",0.507 (active)
same,normalized growth,"locus YLR268W, strain sec22, hits give low values",1
same,normalized growth,"locus YLR320W, strain mms22, hits give low values",0.853 (active)
same,normalized growth,"locus YLR330W, strain CHS5, hits give low values",0.993
same,normalized growth,"locus YLR342W, strain FKS1, hits give low values",0.962
same,normalized growth,"locus YLR357W, strain rsc2, hits give low values",1
same,normalized growth,"locus YLR370C, strain arc18, hits give low values",0.971
same,normalized growth,"locus YLR371W, strain rom2, hits give low values",0.983
same,normalized growth,"locus YLR384C, strain iki3, hits give low values",0.942
same,normalized growth,"locus YLR418C, strain cdc73, hits give low values",0.925
same,normalized growth,"locus YML016C, strain PPZ1, hits give low values",0.982
same,normalized growth,"locus YML032C, strain rad52, hits give low values",0.987
same,normalized growth,"locus YML120C, strain ndi1, hits give low values",0.949
same,normalized growth,"locus YML124C, strain tub3, hits give low values",0.98
same,normalized growth,"locus YMR058W, strain fet3, hits give low values",0.928
same,normalized growth,"locus YMR078C, strain ctf18, hits give low values",0.989
same,normalized growth,"locus YMR125W, strain sto1, hits give low values",0.951
same,normalized growth,"locus YMR129W, hits give low values",0.958
same,normalized growth,"locus YMR205C, strain PFK2, hits give low values",0.896
same,normalized growth,"locus YMR223W, strain ubp8, hits give low values",0.97
same,normalized growth,"locus YMR231W, strain pep5, hits give low values",0.933
same,normalized growth,"locus YMR263W, strain SAP30, hits give low values",0.965
same,normalized growth,"locus YMR307W, strain GAS1, hits give low values",1.05
same,normalized growth,"locus YNL067W, strain RPL9B, hits give low values",0.978
same,normalized growth,"locus YNL071W, strain lat1, hits give low values",0.938
same,normalized growth,"locus YNL209W, strain ssb2, hits give low values",0.96
same,normalized growth,"locus YNL233W, strain BNI4, hits give low values",0.941
same,normalized growth,"locus YNL248C, strain rpa49, hits give low values",0.929
same,normalized growth,"locus YNL250W, strain rad50, hits give low values",0.976
same,normalized growth,"locus YNL271C, strain bni1, hits give low values",0.982
same,normalized growth,"locus YNL298W, strain CLA4, hits give low values",0.983
same,normalized growth,"locus YNL307C, strain MCK1, hits give low values",0.956
same,normalized growth,"locus YNL322C, strain KRE1 (second series), hits give low values",0.971
same,normalized growth,"locus YNL322C, strain KRE1, hits give low values",1.01
same,normalized growth,"locus YNR049C, strain mso1, hits give low values",0.969
same,normalized growth,"locus YNR052C, strain pop2, hits give low values",0.978
same,normalized growth,"locus YOL006C, strain TOP1, hits give low values",1.09
same,normalized growth,"locus YOL012C, strain htz1",0.94
same,normalized growth,"locus YOL147C, strain pex11, hits give low values",0.99
same,normalized growth,"locus YOR001W, strain rrp6, hits give low values",0.909
same,normalized growth,"locus YOR061W, strain CKA2, hits give low values",1.02
same,normalized growth,"locus YOR069W, strain VPS5, hits give low values",0.98
same,normalized growth,"locus YOR070C, strain gyp1, hits give low values",0.961
same,normalized growth,"locus YOR080W, strain dia2, hits give low values",0.972
same,normalized growth,"locus YOR083W, strain WHI5, hits give low values",0.919
same,normalized growth,"locus YOR106W, strain vam3, hits give low values",0.869
same,normalized growth,"locus YOR136W, strain idh2, hits give low values",0.981
same,normalized growth,"locus YOR144C, strain elg1, hits give low values",0.982
same,normalized growth,"locus YOR184W, strain ser1, hits give low values",1.04
same,normalized growth,"locus YOR265W, strain rbl2, hits give low values",0.964
same,normalized growth,"locus YOR270C, strain vph1, hits give low values",0.729 (active)
same,normalized growth,"locus YOR290C, strain snf2, hits give low values",0.898
same,normalized growth,"locus YOR316C, strain cot1, hits give low values",0.969
same,normalized growth,"locus YPL051W, strain arl3, hits give low values",0.859 (active)
same,normalized growth,"locus YPL078C, strain atp4, hits give low values",0.942
same,normalized growth,"locus YPL106C, strain sse1, hits give low values",0.942
same,normalized growth,"locus YPL240C, strain hsp82, hits give low values",0.959
same,normalized growth,"locus YPL241C, strain CIN2, hits give low values",0.998
same,normalized growth,"locus YPR119W, strain clb2, hits give low values",0.995
same,normalized growth,"locus YPR141C, strain kar3, hits give low values",0.987
same,normalized growth,"locus YPR163C, strain tif3, hits give low values",0.992
same,normalized growth,"locus YPR167C, strain met16, hits give low values",0.979
same,normalized growth,"strain wtn01, hits give low values",1.01
COc1cc2oc3cc(OC)c(OC)c(CC=C(C)C)c3c(=O)c2c(O)c1CC=C(C)C,normalized growth,[1],0.981
same,normalized growth,"locus YHR079C, strain IRE1, hits give low values",0.988
same,normalized growth,[2],0.971
same,normalized growth,"locus YJR066W, strain TOR1, hits give low values",0.934
same,normalized growth,"locus YLR113W, strain HOG1, hits give low values",0.958
same,normalized growth,"locus YNL183C, strain NPR1, hits give low values",0.919
same,normalized growth,"locus YOR231W, strain MKK1, hits give low values",0.981
same,normalized growth,"locus YPL256C, strain CLN2, hits give low values",0.992
